Measured values from the supplement of paper PMC12350171.
Structures can show the parent of a compound that is named as a salt. A number with no mark means an inactive call.

Tested on: Yersinia pseudotuberculosis
Test: growth AUC normalised to DMSO control (fraction of control); higher = less growth inhibition, active = hit call of the paper
Conditions: 20 µM
How it was run: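 After two anaerobic passages, pathogens were added at a starting OD578 of 0.01 to pre-reduced mGAM plates holding compound at 20 μM with 1% DMSO; hemin and NAD were supplemented for Haemophilus parainfluenzae. Sealed with breathable membranes, plates were read at OD578 hourly for 24 h, in three biological replicates. The trapezoidal rule, applied up to the exponential-to-stationary transition, gave the growth-curve AUC, which was normalised to DMSO controls on the same plate.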

Row | SMILES | growth AUC normalised to DMSO control
1 | CN1CCN(c2c(F)cc3c(=O)c(C(=O)O)cn(CCF)c3c2F)CC1 [Fleroxacin] | 0.0196 (active)
2 | CC(C)OC(=O)C(C)(C)Oc1ccc(C(=O)c2ccc(Cl)cc2)cc1 [Fenofibrate] | 0.992
3 | Cc1cn([C@H]2C[C@H](N=[N+]=[N-])[C@@H](CO)O2)c(=O)[nH]c1=O [Zidovudine] | 0.781 (active)
4 | CCC1(c2ccccc2)C(=O)NCNC1=O [Primidone] | 0.951
5 | O=C(C1CCCCC1)N1CC(=O)N2CCc3ccccc3C2C1 (configuration not stated) [Praziquantel] | 0.996
6 | CC(=O)Oc1ccc(C(c2ccc(OC(C)=O)cc2)c2ccccn2)cc1 [Bisacodyl] | 1.01
7 | Cn1c(=O)c2[nH]cnc2n(C)c1=O [Aminophylline] | 0.979
8 | N[C@@H](Cc1ccc(O)c(O)c1)C(=O)O [Levodopa] | 0.99
9 | Cc1ncc(C[n+]2csc(CCO)c2C)c(N)n1 [Thiamine hydrochloride] | 0.999
10 | CCN1CCN(C(=O)N[C@@H](C(=O)N[C@@H]2C(=O)N3[C@@H]2SC(C)(C)[C@@H]3C(=O)O)c2ccccc2)C(=O)C1=O [Piperacillin sodium salt] | 0.291 (active)
11 | NNc1nncc2ccccc12 [Hydralazine hydrochloride] | 1.03
12 | Cc1ncc([N+](=O)[O-])n1CCO [Metronidazole] | 1
13 | CC(C)NC[C@H](O)COc1cccc2ccccc12 [(S)-(-)-Propranolol hydrochloride] | 0.996
14 | CC(C)NC[C@@H](O)COc1cccc2ccccc12 [(R) Propranolol hydrochloride] | 0.999
15 | C[C@H]1[C@H](NC(=O)/C(=N\OC(C)(C)C(=O)O)c2csc(N)n2)C(=O)N1S(=O)(=O)O [Aztreonam] | 0.135 (active)
16 | O=C1C(=O)c2ccccc2C(O)=C1C1CCC(c2ccc(Cl)cc2)CC1 (configuration not stated) [Atovaquone] | 0.993
17 | O=C(O)c1cc(/N=N/c2ccc(S(=O)(=O)Nc3ccccn3)cc2)ccc1O [Sulfasalazine] | 0.99
18 | C[C@]12CC[C@@H]3c4ccc(O)cc4CC[C@H]3[C@@H]1C[C@@H](O)[C@@H]2O [Estriol] | 1.01
19 | Cn1c(=O)c2nc[nH]c2n(C)c1=O [Theophylline monohydrate] | 1.02
20 | COc1cc([C@@H]2c3cc4c(cc3[C@@H](O[C@@H]3O[C@@H]5CO[C@@H](C)O[C@H]5[C@H](O)[C@H]3O)[C@H]3COC(=O)[C@H]23)OCO4)cc(OC)c1O [Etoposide] | 0.99

Tested on: P. vulgatus RND KO;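 also: active when median AUC fell below 0.1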
Test: growth AUC normalised to DMSO control (median) (fraction of control); higher = less growth inhibition, active = hit call of the paper
Conditions: 20 µM
How it was run: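 Strains were passaged twice overnight without oxygen, then grown in mGAM in 96-well plates with each approved-drug library compound at 20 μM and 1% DMSO, starting at OD578 0.01. OD578 was read hourly for 24 h inside an anaerobic incubator. Curves were truncated at entry into stationary phase, and the trapezoidal-rule area under the curve was normalised to same-plate vehicle wells. The value is the median across three biological replicates.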

Row | SMILES | growth AUC normalised to DMSO control
21 | Cc1cc(/C=C/c2ccc3cc(N(C)C)ccc3[n+]2C)c(C)n1-c1ccccc1 [Pyrvinium pamoate] | 1.01
22 | CN1CCN(c2c(F)cc3c(=O)c(C(=O)O)cn(CCF)c3c2F)CC1 [Fleroxacin] | 0.727
23 | CC(C)OC(=O)C(C)(C)Oc1ccc(C(=O)c2ccc(Cl)cc2)cc1 [Fenofibrate] | 0.996
24 | CCC1(c2ccccc2)C(=O)NCNC1=O [Primidone] | 1
25 | COc1ccnc(C[S+]([O-])c2nc3cc(OC(F)F)ccc3[nH]2)c1OC (configuration not stated) [Pantoprazole sodium] | 0.991
26 | CO/N=C1\CN(c2nc3c(cc2F)c(=O)c(C(=O)O)cn3C2CC2)CC1CN (configuration not stated) [Gemifloxacin mesylate] | 0.0152 (active)
27 | O=C(C1CCCCC1)N1CC(=O)N2CCc3ccccc3C2C1 (configuration not stated) [Praziquantel] | 0.997
28 | CC(/C=C1\SC(=S)N(CC(=O)O)C1=O)=C\c1ccccc1 [Epalrestat] | 1.01
29 | CC(=O)Oc1ccc(C(c2ccc(OC(C)=O)cc2)c2ccccn2)cc1 [Bisacodyl] | 1.02
30 | Cn1c(=O)c2[nH]cnc2n(C)c1=O [Aminophylline] | 1.03
31 | N[C@@H](Cc1ccc(O)c(O)c1)C(=O)O [Levodopa] | 1.01
32 | CCCSS/C(CCO)=C(/C)N(C=O)Cc1cnc(C)nc1N [Prosultiamine] | 1.09
33 | O=P(O)(O)C(O)(Cc1cccnc1)P(=O)(O)O [Risedronic acid monohydrate] | 0.976
34 | NCCc1c[nH]cn1 [Histamine dihydrochloride] | 0.991
35 | O=C(NCCCN1CCOCC1)c1ccc(Cl)cc1 [Eprobemide] | 1.04
36 | CC[C@H]1OC(=O)C[C@@H](O)[C@H](C)[C@@H](O[C@@H]2O[C@H](C)[C@@H](O[C@H]3C[C@@](C)(O)[C@@H](O)[C@H](C)O3)[C@H](N(C)C)[C@H]2O)[C@@H](CC=O)C[C@@H](C)C(=O)/C=C/C(C)=C/[C@@H]1CO[C@@H]1O[C@H](C)[C@@H](O)[C@@H](OC)[C@H]1OC [Tylosin] | 0.015 (active)
37 | Cc1ncc(C[n+]2csc(CCO)c2C)c(N)n1 [Thiamine hydrochloride] | 0.978
38 | CCOc1cc(N)c(Cl)cc1C(=O)NCC1CN(Cc2ccc(F)cc2)CCO1 (configuration not stated) [Mosapride] | 0.938
39 | CCN1CCN(C(=O)N[C@@H](C(=O)N[C@@H]2C(=O)N3[C@@H]2SC(C)(C)[C@@H]3C(=O)O)c2ccccc2)C(=O)C1=O [Piperacillin sodium salt] | 0.0135 (active)

Row | SMILES | growth AUC normalised to DMSO control
40 | NNc1nncc2ccccc12 [Hydralazine hydrochloride] | 1.01
41 | C=C(CC)C(=O)c1ccc(OCC(=O)O)c(Cl)c1Cl [Ethacrynic acid] | 0.994
42 | CC(NN)c1ccccc1 (configuration not stated) [Mebanazine] | 0.898
43 | Nc1nc2[nH]cc(CCc3ccc(C(=O)N[C@@H](CCC(=O)O)C(=O)O)cc3)c2c(=O)[nH]1 [Pemetrexed disodium] | 1.07
44 | Cc1ncc([N+](=O)[O-])n1CCO [Metronidazole] | 0.0156 (active)
45 | Cc1[nH]cnc1CN1CCc2c(c3ccccc3n2C)C1=O [Alosetron hydrochloride] | 0.996
46 | CCOc1ccccc1C(N)=O [Ethenzamide] | 1.02
47 | CC(C)NC[C@H](O)COc1cccc2ccccc12 [(S)-(-)-Propranolol hydrochloride] | 1.04
48 | C[C@H](O)[C@H](O)[C@H]1CNc2[nH]c(N)nc(=O)c2N1 [Sapropterin dihydrochloride] | 1.04
49 | CN(CCCN1c2ccccc2CCc2ccccc21)CC(=O)c1ccc(Cl)cc1 [Lofepramine] | 0.944
50 | CC(C)NC[C@@H](O)COc1cccc2ccccc12 [(R) Propranolol hydrochloride] | 0.978
51 | O=C1C(=O)c2ccccc2C(O)=C1C1CCC(c2ccc(Cl)cc2)CC1 (configuration not stated) [Atovaquone] | 1.02
52 | NC(N)=Nc1nc(CSCCN/C=N/S(=O)(=O)c2ccc(Br)cc2)cs1 [Ebrotidine] | 0.995
53 | O=C(O)c1cc(/N=N/c2ccc(S(=O)(=O)Nc3ccccn3)cc2)ccc1O [Sulfasalazine] | 1
54 | C[C@]12CC[C@@H]3c4ccc(O)cc4CC[C@H]3[C@@H]1C[C@@H](O)[C@@H]2O [Estriol] | 0.979
55 | Cn1c(=O)c2nc[nH]c2n(C)c1=O [Theophylline monohydrate] | 1.02
56 | CCOCC(O)COc1ccc(NC(=O)CC[S+](C)C)cc1 (configuration not stated) [Suplatast Tosylate] | 0.998
57 | CC(C(=O)O)c1ccc(N2CC=CC2)c(Cl)c1 (configuration not stated) [Pirprofen] | 1.08
